Assay [1] relates to PRMT1 (protein arginine N-methyltransferase 1). Description: PRMT1 binders on small-molecule microarrays, primary screen, biochemical, small-molecule microarray, 635 nm fluorescence (AID 1088).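 Further: binding of Prmt1 protein to compounds spotted on small-molecule microarray slides.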 Particulars: small-molecule microarray binding, higher = more signal.
A short description of assay [2]: yeast growth modulation, basal conditions, primary screen, YJM789 clinical isolate, OD600, 24 h (AID 1089).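 Further: growth of clinical yeast isolate S. cerevisiae YJM 789 seeded 1000 cells per well; test concentration not given here.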 The settings on record: S. cerevisiae YJM789 growth, higher = more signal, called active from +8 up or from −8 down.
A short description of assay [3]: fission yeast growth modulation, primary screen, strain 972, OD600, 24 h, no modulator (AID 1090).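 Further: basal condition with compound alone and no growth modifier present; test concentration not given here.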 Particulars: S. pombe 972 growth, higher = more signal, called active from +8 up or from −8 down.
Assay [4] can be described thus: S. cerevisiae growth modulation with rapamycin, primary screen, strain BY4716, OD600, 96 h (AID 1091). Further: test concentration not given here. The settings on record: higher = more signal, called active from +8 up or from −8 down.
Assay [5] concerns the target Torsin-1A-interacting protein 2 (Homo sapiens) (UniProt Q8NFQ8). Description: LULL1 binders on small-molecule microarray, primary screen, cell lysate, human LULL1 lysate, 635/667 nm fluorescence (AID 1092).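 Further: probe is lysate of COS7 cells overexpressing human LULL1; score merges per-feature 667 nm fluorescence with signal-to-noise.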 Particulars: hLULL1 lysate binding, 635 nm fluorescence, higher = more signal.
Assay [6] in a line: E. coli growth modulation, two-sided OD650, primary screen, E. coli filamentation project, strain DRC41, 24 h (AID 1093).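 Further: MC1000 strain lacking acrAB efflux and sulA so SOS filamentation is blocked; test concentration not given here.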 The settings on record: OD650, 24 h, higher = more signal, called active from +8 up or from −8 down.
The nature of assay [7]: small-molecule microarray binders of probe aLefty2, primary screen, biochemical, biotinylated probe, 635/667 nm fluorescence (AID 1094).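 Further: score merges spot fluorescence near 667 nm with spot signal-to-noise ratio.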 Particulars: higher = more signal.
The subject of assay [8] is Noggin (protein binding on small-molecule microarray). Description: Noggin binders on small-molecule microarray, primary screen, biochemical, 635/667 nm fluorescence (AID 1095).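 Further: score merges 667 nm feature fluorescence with signal to noise over triplicate slides.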 Particulars: 635 nm fluorescence, higher = more signal.
Assay [9] addresses Neurogenic locus notch homolog protein 3 (Homo sapiens) (UniProt Q9UM47). Description: NOTCH3 binders on small-molecule microarray, primary screen, biochemical, 635/667 nm fluorescence (AID 1096). The settings on record: NOTCH3 binding, 635 nm fluorescence, higher = more signal.
Assay [10] in a line: small-molecule microarray binders of probe aEGFR, primary screen, biochemical, biotinylated probe, 635/667 nm fluorescence (AID 1097).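 Further: probe is a biotinylated anti-EGFR antibody binding compounds printed on slides; score combines fluorescence near 667 nm and signal to noise of each spot.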 The settings on record: higher = more signal.
Assay [11] deals with Plasmodium falciparum Sir2 (PF13_0152, Sir2A). In words: pfSir2 binders on small-molecule microarrays, primary screen, biochemical, small-molecule microarray, 635 nm fluorescence (AID 1098).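 Further: score merges spot fluorescence intensity with its signal-to-noise ratio.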 The settings on record: small-molecule microarray binding, fluorescence 635 nm; higher = more signal.
Assay [12] in a line: small-molecule microarray binders of probe aDKK1, primary screen, biochemical, biotinylated probe, 635/667 nm fluorescence (AID 1099).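 Further: score merges 667nm spot fluorescence with signal to noise across triplicate slides; reference of the scale not given here.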 Particulars: higher = more signal.
Assay [13] can be described thus: small-molecule microarray binders of probe aCHRDL2, primary screen, biochemical, biotinylated probe, 635/667 nm fluorescence (AID 1100). The settings on record: higher = more signal.
The nature of assay [14]: splicing luciferase reporter signal modulators, primary screen, spliceosome inhibition project, cell-based, HEK293, splice +/- reporter (AID 1101).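 Further: HEK293 cells carrying a splicing-competent luciferase reporter gene; test concentration not given here.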 The settings on record: luminescence, 24 h, higher = more signal, called active from +8 up or from −8 down.
Assay [15] addresses Fibroblast growth factor 10 (Homo sapiens) (UniProt O15520). Description: FGF10 binders on small-molecule microarrays, primary screen, biochemical, small-molecule microarray, 635 nm fluorescence (AID 1102). The settings on record: FGF10 binding, fluorescence 635 nm, higher = more signal.
In assay [16] the test system is glycogen synthase kinase-3 (GSK3A per assay name; protocol says GSK3B). Description: GSK3 binders on small-molecule microarrays, primary screen, biochemical, small-molecule microarray, 635 nm fluorescence, GSK3A (AID 1103). Further: the record names both GSK3A and GSK3B. Particulars: small-molecule microarray binding, fluorescence 635 nm; higher = more signal.
The target in assay [17] is Epidermal growth factor receptor (Homo sapiens) (UniProt P00533). In words: EGFR binders on small-molecule microarrays, primary screen, biochemical, small-molecule microarray, 635 nm fluorescence (AID 1104).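 Further: score merges 667 nm emission intensity with spot signal to noise over triplicate slides.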 Particulars: EGFR binding, higher = more signal.
Chain of Epidermal growth factor receptor (Homo sapiens) (P00533 whole entry, looked up): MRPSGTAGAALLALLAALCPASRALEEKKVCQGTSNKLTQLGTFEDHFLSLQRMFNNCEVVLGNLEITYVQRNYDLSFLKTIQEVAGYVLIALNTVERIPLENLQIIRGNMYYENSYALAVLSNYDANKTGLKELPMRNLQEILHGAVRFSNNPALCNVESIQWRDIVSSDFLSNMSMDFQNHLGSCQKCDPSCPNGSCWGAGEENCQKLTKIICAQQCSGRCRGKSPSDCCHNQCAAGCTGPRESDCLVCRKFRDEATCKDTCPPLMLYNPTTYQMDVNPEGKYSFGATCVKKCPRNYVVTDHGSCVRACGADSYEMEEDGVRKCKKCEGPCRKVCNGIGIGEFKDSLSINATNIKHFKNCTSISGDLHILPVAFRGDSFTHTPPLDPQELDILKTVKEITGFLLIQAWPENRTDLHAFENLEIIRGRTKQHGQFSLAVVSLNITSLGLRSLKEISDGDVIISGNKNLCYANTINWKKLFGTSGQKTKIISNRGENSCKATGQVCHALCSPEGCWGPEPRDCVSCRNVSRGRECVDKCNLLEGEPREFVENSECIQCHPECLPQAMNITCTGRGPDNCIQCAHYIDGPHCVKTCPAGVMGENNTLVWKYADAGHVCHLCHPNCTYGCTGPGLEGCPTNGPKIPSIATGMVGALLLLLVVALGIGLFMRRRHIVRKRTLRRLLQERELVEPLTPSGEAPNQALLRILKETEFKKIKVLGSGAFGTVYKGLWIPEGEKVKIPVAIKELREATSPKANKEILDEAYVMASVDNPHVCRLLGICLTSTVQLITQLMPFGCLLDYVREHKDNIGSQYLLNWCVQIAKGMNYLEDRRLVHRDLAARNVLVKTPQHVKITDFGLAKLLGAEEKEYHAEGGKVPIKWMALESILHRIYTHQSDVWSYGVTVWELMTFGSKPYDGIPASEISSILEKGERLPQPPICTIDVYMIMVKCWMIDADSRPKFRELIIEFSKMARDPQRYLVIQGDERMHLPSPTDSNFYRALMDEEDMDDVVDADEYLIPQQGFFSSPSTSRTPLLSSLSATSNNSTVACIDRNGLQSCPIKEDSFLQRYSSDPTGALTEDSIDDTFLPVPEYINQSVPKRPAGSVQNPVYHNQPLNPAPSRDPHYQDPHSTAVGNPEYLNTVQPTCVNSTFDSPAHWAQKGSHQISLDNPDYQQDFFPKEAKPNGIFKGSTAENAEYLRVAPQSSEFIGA
Assay [18] deals with Follistatin-related protein 3 (Homo sapiens) (UniProt O95633). Description: FSTL3 binders on small-molecule microarrays, primary screen, biochemical, small-molecule microarray, 635 nm fluorescence (AID 1105).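 Further: score merges emission near 667 nm and signal to noise per printed spot across three slides.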 Particulars: FSTL3 binding, higher = more signal.
Chain of Follistatin-related protein 3 (Homo sapiens) (O95633 whole entry, looked up): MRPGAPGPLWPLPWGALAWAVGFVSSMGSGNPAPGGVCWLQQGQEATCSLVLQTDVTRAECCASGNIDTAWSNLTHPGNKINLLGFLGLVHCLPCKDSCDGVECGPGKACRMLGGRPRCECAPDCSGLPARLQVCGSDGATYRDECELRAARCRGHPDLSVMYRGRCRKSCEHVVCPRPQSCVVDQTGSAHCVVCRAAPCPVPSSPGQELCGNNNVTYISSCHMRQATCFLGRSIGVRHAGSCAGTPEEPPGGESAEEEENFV
For assay [19], the target named is Dickkopf-related protein 1 (Homo sapiens) (UniProt O94907). In words: DKK1 binders on small-molecule microarrays, primary screen, biochemical, small-molecule microarray, 635 nm fluorescence scan (AID 1106).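 Further: score merges emission near 667 nm with signal to noise over three replicate slides.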 The settings on record: DKK1 binding, higher = more signal.
Chain of Dickkopf-related protein 1 (Homo sapiens) (O94907 whole entry, looked up): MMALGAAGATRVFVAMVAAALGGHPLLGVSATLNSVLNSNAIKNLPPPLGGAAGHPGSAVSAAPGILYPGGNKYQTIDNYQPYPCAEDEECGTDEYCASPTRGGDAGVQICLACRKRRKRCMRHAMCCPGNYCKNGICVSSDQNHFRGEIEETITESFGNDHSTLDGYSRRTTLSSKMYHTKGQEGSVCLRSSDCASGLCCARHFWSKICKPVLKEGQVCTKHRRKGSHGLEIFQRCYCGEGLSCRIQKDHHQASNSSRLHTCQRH
Assay [20] deals with Inhibin beta A chain (activin A). Description: INHBA (activin A) binders on microarrays, primary screen, biochemical, small-molecule microarray, 635 nm fluorescence scan (AID 1107).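 Further: mouse activin A protein probed at 4.33 µg/mL on printed slides; score merges bound-protein fluorescence near 667 nm with spot signal-to-noise.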 The settings on record: small-molecule microarray binding, higher = more signal.

Calls of active or inactive are those of the source.

Chain of Neurogenic locus notch homolog protein 3 (Homo sapiens) (Q9UM47 whole entry, looked up): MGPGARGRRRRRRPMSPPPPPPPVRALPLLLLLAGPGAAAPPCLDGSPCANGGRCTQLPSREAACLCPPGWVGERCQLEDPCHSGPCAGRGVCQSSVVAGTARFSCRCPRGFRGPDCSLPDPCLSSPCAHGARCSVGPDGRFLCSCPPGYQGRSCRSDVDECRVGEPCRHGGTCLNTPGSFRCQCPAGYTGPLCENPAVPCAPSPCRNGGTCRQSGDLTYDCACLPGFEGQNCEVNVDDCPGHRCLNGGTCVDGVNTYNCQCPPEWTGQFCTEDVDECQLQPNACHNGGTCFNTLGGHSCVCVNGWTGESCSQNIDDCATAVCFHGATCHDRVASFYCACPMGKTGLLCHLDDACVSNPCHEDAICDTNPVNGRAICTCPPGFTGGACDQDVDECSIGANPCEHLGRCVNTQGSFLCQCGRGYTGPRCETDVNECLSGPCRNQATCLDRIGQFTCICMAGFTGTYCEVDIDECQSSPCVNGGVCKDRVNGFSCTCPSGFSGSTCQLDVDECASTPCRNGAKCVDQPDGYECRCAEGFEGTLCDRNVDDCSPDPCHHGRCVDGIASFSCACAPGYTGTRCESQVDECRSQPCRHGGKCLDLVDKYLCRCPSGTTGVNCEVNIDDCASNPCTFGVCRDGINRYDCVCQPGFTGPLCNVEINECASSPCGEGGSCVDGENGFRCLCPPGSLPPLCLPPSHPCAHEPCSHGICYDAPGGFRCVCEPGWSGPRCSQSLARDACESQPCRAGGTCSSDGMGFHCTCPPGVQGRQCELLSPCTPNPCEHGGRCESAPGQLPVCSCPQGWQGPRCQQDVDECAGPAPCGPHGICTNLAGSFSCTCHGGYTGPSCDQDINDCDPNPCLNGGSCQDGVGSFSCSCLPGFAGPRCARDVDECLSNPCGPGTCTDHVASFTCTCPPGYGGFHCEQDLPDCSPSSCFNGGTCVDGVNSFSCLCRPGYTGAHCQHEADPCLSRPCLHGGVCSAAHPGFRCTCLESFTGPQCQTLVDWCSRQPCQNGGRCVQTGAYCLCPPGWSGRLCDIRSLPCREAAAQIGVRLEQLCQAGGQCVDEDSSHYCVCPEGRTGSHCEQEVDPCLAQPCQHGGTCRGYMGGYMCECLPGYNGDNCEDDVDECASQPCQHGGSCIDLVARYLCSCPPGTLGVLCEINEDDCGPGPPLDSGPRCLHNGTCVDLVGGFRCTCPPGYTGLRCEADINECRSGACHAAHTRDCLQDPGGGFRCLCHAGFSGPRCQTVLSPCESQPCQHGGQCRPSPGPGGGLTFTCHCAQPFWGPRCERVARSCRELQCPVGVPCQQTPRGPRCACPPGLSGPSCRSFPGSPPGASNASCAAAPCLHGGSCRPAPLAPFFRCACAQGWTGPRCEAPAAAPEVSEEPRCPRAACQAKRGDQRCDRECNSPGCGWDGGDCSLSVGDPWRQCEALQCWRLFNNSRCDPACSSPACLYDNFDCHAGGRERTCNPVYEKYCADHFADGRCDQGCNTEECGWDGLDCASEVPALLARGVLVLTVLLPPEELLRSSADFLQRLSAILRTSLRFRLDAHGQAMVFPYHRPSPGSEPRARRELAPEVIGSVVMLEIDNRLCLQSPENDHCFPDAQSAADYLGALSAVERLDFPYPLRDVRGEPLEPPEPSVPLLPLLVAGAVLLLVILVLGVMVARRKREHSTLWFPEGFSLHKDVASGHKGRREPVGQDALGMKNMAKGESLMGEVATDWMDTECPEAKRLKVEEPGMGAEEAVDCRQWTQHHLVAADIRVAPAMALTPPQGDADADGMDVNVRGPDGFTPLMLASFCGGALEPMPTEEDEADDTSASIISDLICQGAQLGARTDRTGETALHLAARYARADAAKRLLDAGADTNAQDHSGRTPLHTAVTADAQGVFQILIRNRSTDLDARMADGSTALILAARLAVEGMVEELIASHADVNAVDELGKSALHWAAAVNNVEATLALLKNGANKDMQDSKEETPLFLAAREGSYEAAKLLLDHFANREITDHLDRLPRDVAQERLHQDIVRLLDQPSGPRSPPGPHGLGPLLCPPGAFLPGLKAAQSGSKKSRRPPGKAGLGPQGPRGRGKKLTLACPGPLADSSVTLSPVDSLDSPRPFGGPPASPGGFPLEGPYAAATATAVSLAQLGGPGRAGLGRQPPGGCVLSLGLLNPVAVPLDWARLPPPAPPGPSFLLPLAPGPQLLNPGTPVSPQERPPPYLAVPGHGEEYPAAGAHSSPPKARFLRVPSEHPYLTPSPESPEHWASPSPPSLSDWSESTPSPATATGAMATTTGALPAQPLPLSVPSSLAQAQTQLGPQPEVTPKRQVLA
Chain of Torsin-1A-interacting protein 2 (Homo sapiens) (Q8NFQ8 whole entry, looked up): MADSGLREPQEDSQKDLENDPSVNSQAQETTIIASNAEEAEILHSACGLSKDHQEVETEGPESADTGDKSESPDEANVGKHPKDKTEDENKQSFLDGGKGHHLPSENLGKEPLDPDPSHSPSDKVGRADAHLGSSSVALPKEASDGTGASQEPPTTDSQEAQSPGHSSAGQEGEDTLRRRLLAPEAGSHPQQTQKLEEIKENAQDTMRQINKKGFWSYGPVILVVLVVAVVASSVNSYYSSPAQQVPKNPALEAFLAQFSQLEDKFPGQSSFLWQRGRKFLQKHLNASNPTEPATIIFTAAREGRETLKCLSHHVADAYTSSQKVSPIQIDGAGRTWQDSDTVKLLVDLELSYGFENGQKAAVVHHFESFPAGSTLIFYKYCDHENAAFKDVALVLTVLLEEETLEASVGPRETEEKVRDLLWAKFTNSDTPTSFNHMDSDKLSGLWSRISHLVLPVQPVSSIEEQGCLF
Chain of Fibroblast growth factor 10 (Homo sapiens) (O15520 whole entry, looked up): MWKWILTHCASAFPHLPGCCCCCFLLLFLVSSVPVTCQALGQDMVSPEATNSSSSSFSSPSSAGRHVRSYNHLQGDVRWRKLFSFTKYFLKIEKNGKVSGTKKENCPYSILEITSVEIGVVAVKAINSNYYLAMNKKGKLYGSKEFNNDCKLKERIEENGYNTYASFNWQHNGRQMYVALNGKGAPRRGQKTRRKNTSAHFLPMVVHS

For `O=C1O[C@H](c2ccccc2)[C@H](c2ccccc2)N2[C@H]1[C@@H](C(=O)Nc1nc3ccccc3s1)[C@]1(C(=O)Nc3ccc(C#CC4=CCCCC4)cc31)[C@H]2c1ccccc1OCCO`, the composite z-score is 1.56 in assay [1]; 2.35 in assay [5]; -0.0778 in [7]; 1.53 in [8]; 1.1 in [9]; 0.0564 in [10]. For the same compound, the composite z-score in assay [11] is 1.51; in assay [12], -0.0804; in assay [13] it was -0.262; in assay [15] it was 1.14; in assay [16] it was 1.02; in assay [17] it was 0.516. Also, the composite z-score in assay [18] was 1.27; in [19], 0.574; in assay [20], 0.345. Also, the z-score in [2] is 2.17 (inactive); in assay [3], 1.82 (inactive); in [4], 4.5 (inactive); in assay [6], -0.0227 (inactive); in [14] it was -1.69 (inactive).

Take `CC(=O)NCCCC[C@@H]1NC(=O)[C@@H]2C[C@H](C(=O)NCCCCCNC(=O)CS)[C@H](c3ccc(O)cc3)N2C1=O`: the composite z-score in assay [1] was 0.483; in assay [5] it was -0.0471; in assay [7], -0.149; in assay [8], 1.11; in assay [9] it was 0.108; in assay [10], -0.212. Besides, the composite z-score in [11] was 1.45; in assay [12], -0.384; in assay [13] it was 0.292; in assay [15] it was -0.282; in [16], -0.631; in assay [17], -0.817. The composite z-score was -0.781 in assay [18], 0.527 in assay [19] and 0.247 in assay [20]. Also, the z-score in [2] is -2.05 (inactive); in [3], -1.83 (inactive); in assay [4], -1.55 (inactive); in assay [6], 2.99 (inactive); in assay [14] it was -1.88 (inactive).

Turning to `N#Cc1ccc(NN2C(C(O)CCc3ccccc3)C=CC3C(=O)N(c4ccccc4)C(=O)C32)cc1` (stereo not given), the composite z-score in [1] was 0.212; in [5] it was 3.01; in assay [7], 0.25; in assay [8], -0.172; in assay [9], 1.13; in [10] it was 0.35. Moreover, the composite z-score was 0.712 in [11]; 1.18 in assay [12]; 1.11 in assay [13]; 0.25 in assay [15]; 0.767 in assay [16]; -0.164 in [17]. The composite z-score was found to be 0.228 in [18], 0.0048 in [19] and 1.02 in assay [20]. Further, the z-score was -1.53 (inactive) in [2]; 0.222 (inactive) in assay [3]; 1.13 (inactive) in [4]; -1.11 (inactive) in assay [6]; -0.474 (inactive) in assay [14].

With `CC[C@@H]1C=C(C(=O)O)[C@H](c2ccccc2)N1S(=O)(=O)c1ccc([N+](=O)[O-])cc1`, the composite z-score was 0.372 in assay [1]; 3.38 in assay [5]; 0.0634 in assay [7]; -0.297 in [8]; 0.481 in assay [9]; 0.0276 in [10]. For the same compound, the composite z-score in assay [11] was 0.956; in assay [12], -0.255; in assay [13], 0.887; in assay [15] it was 0.0734; in assay [16] it was 1.16; in assay [17], -0.314. Besides, the composite z-score in assay [18] is 0.0657; in assay [19] it was -0.538; in [20] it was 0.781. Moreover, the z-score in assay [2] was 0.308 (inactive); in assay [3] it was -0.434 (inactive); in [4], 0.632 (inactive); in assay [6], -1.86 (inactive); in assay [14], -0.812 (inactive).

`CCN1C(C)=C(C(=O)OC)[C@@H](c2ccccc2)N2C(=O)[C@@]3(C(=O)OC)O[C@@]12[C@@H]1C(=O)CCC[C@@H]13`: the composite z-score in [1] is 1.12; in [5] it was -0.323; in assay [7], -0.243; in assay [8], 1.57; in assay [9], 0.135; in assay [10], 0.0173. Besides, the composite z-score in assay [11] is 0.604; in assay [12] it was -0.786; in assay [13], -1.31; in [15], 0.903; in assay [16], 0.8; in [17] it was 0.648. Also, the composite z-score in assay [18] stood at 1.06; in assay [19], 1.85; in assay [20] it was 1.01. The z-score in assay [2] is 0.352 (inactive); in assay [3], -1.06 (inactive); in assay [4], 1.8 (inactive); in assay [6], 0.0465 (inactive); in assay [14], -0.814 (inactive).

These data come from PubChem BioAssay.
